Records with an inconclusive call do not appear. Active and inactive are the calls of the source. Rule for the calls: active = hit-call score of the fitted dose curve at least 0.9, where 1 is the maximum; inconclusive = response in the unintended direction; inactive = score below 0.9.

Chain of Cellular tumor antigen p53 (Homo sapiens) (P04637 whole entry, looked up): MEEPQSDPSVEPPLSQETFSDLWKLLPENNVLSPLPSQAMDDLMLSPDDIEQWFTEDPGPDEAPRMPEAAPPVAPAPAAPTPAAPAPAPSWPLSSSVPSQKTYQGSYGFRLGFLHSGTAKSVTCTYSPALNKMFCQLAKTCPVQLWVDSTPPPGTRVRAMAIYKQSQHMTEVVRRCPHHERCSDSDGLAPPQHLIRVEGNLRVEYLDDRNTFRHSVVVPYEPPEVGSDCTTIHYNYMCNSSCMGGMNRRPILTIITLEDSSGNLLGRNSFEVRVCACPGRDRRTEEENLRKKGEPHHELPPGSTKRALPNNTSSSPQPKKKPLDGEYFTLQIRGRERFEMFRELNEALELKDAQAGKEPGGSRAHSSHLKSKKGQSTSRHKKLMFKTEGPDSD

The experiment addresses Cellular tumor antigen p53 (Homo sapiens) (UniProt P04637). The experiment in a line: TOX21_p53_BLA_p4_ratio: Tox21 HCT-116 p53 Agonism Beta-lactamase Assay, Ratio, Phase 4 (AID 2283601). The essentials: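 Signal is the blue/green (460nm/530nm) ratio of cleaved versus uncleaved CCF4-AM substrate, read after 2 h substrate loading. Cells were HCT116 carrying the p53-responsive beta-lactamase reporter, dosed 16 h at 37C, 5% CO2; CellTiter-Glo measured in parallel.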
For the compound `CCN(CC)c1cccc(O)c1`, the outcome was inactive.

Take `CCCCCCCC`: the result was inactive.

On to `CCOC(=O)c1c[nH]c2cc(OCC(C)C)c(OCC(C)C)cc2c1=O`, for which the outcome was inactive.

As to H-RKDVY-OH, the outcome was inactive.

As to `C[C@H]1[C@@H](OC(=O)CCC(=O)O)O[C@@H]2OC3(C)CC[C@H]4[C@H](C)CC[C@@H]1[C@@]24OO3`, the outcome was inactive.

Regarding `C/C=C/C=C/CO`, the outcome was inactive.

Take `CC(C)(C)OCC1CO1` (stereo unspecified): the result was inactive.

Consider `CCCCCCCCCCCCCCCC(=O)NCCO`, for which the outcome was inactive.

For `CN(C)CCn1nnnc1SCC1=C(C(=O)O)N2C(=O)[C@@H](NC(=O)Cc3csc(N)n3)[C@H]2SC1`, the outcome was inactive.

For the compound `c1coc(Cn2cccc2)c1`, the result was inactive.

For `CC(C(=O)O)c1ccc2c(c1)[nH]c1ccc(Cl)cc12` (stereo unspecified), the result was inactive.

`CCCCCC=CCC1CC(=O)OC1=O` (stereo unspecified): the outcome was inactive.

With `CCC(=O)OC`, the result was inactive.

Regarding `C#CCN(C)CCCOc1ccc(Cl)cc1Cl`, the result was inactive.

Take `N=C(N=C(N)N)N1CCOCC1`: the outcome was inactive.

For the compound `C[S+](CC[C@H](N)C(=O)O)C[C@H]1O[C@@H](n2cnc3c(N)ncnc32)[C@H](O)[C@@H]1O` (stereo partly specified), the outcome was inactive.

Regarding `O=[N+]([O-])c1ccccc1Nc1ccccc1`, the result was inactive.

With `CN(C)CCC(c1ccccc1)c1ccccn1` (stereo unspecified), the result was inactive.

For the compound `C[C@@]12C(=O)OC(=O)[C@]1(C)C1CCC2O1`, the half-maximal activity concentration (AC50) is 2910 nM (active).

For `C[C@@H](O)[C@H](N)C(=O)O`, the outcome was inactive.

Regarding `O=C(O)c1cccc(Cl)c1Cl`, the result was inactive.

The values above are taken from PubChem BioAssay (EPA / NIEHS).
